Reference: the supplement of paper PMC10849652
The full data set covers some 7,900 targets. This sample favours those with a hit. About 0.6% of all pairs of compound and target were hits.

compound: CS(=O)(=O)CCNCc1ccc(-c2ccc3ncnc(Nc4ccc(OCc5cccc(F)c5)c(Cl)c4)c3c2)o1 [lapatinib]; assay: log2 fold change, soluble protein after heating vs DMSO (PISA); higher = thermal stabilisation; K562 cells, 10 uM, 30 min; active = over 0.2 and 3.5 SD of the protein, either way, in both replicates (recomputed)
Procedure, shortened: (§1)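 Aliquots of K562 cells (2×10^6 cells/mL) treated with 10 μM compound for 30 min were heated for 3 min over 48°C-58°C. After pooling and extraction in PBS with 0.5% NP-40 at 4°C, soluble protein from a 21,000xg, 90 min spin was quantified by TMTpro 16plex LC-MS/MS with channel sums equalised. Thermal stability is expressed against control samples, from duplicates, as a log2 fold change.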

Sequence of UniProt Q96DI7 (Q96DI7 whole entry, looked up): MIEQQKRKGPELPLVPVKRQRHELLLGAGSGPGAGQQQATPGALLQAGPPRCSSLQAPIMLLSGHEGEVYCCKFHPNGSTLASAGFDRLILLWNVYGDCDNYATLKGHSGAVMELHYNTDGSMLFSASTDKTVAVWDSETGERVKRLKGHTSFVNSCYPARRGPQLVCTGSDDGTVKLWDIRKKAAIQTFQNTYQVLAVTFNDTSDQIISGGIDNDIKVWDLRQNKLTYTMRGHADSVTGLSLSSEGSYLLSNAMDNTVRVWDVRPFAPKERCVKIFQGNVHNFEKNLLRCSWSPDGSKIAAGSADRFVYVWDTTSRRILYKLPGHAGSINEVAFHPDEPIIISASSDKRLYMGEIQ
Sequence of UniProt Q9NRS6 (Q9NRS6 whole entry, looked up): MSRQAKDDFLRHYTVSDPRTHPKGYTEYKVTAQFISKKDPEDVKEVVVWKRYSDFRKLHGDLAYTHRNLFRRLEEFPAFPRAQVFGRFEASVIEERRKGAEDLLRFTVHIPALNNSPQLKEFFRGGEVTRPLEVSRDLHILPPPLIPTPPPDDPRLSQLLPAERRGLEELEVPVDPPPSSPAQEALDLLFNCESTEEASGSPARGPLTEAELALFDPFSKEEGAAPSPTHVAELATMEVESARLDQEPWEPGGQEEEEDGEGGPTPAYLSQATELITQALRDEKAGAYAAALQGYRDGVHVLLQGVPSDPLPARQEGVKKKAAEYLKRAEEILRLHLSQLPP
Sequence of UniProt Q8N0X7 (Q8N0X7 whole entry, looked up): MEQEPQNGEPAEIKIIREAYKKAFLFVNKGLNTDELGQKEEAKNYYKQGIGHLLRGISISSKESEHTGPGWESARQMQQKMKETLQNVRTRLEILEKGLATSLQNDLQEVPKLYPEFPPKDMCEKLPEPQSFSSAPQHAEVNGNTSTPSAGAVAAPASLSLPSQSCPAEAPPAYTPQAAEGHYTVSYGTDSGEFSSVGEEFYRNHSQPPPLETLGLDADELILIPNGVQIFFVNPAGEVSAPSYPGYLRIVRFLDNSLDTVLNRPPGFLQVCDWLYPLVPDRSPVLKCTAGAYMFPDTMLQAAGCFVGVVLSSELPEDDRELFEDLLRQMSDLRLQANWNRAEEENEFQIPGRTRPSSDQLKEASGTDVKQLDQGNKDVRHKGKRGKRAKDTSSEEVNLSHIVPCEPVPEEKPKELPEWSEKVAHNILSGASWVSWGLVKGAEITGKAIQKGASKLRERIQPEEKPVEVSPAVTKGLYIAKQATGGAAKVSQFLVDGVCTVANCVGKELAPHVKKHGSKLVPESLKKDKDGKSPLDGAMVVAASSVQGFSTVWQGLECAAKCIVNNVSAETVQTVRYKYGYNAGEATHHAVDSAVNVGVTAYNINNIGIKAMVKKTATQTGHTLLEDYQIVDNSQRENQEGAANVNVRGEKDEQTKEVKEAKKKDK
Sequence of UniProt P23497 (P23497 whole entry, looked up): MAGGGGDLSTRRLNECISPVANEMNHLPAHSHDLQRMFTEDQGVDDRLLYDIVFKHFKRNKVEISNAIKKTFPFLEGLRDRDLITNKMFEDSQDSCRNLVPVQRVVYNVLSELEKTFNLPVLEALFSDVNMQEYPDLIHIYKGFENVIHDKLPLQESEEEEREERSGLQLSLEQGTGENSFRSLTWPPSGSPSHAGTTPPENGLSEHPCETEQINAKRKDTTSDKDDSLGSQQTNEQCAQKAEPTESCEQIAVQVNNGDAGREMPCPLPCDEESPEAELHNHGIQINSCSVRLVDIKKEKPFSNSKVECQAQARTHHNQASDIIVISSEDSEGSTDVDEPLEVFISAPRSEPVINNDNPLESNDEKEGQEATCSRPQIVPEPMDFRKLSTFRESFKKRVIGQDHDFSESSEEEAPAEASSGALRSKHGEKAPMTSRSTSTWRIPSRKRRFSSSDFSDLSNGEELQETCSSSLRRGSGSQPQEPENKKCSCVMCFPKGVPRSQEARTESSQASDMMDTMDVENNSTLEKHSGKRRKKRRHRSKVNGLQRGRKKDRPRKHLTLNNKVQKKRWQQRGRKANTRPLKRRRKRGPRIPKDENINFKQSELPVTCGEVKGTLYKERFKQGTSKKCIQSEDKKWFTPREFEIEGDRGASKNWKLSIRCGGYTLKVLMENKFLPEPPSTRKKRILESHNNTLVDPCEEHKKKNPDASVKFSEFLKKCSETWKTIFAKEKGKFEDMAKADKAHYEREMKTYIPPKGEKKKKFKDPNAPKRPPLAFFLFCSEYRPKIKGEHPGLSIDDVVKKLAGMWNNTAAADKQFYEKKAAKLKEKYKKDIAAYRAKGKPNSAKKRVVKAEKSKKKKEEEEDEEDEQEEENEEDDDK
Sequence of UniProt Q5VWP2 (Q5VWP2 whole entry, looked up): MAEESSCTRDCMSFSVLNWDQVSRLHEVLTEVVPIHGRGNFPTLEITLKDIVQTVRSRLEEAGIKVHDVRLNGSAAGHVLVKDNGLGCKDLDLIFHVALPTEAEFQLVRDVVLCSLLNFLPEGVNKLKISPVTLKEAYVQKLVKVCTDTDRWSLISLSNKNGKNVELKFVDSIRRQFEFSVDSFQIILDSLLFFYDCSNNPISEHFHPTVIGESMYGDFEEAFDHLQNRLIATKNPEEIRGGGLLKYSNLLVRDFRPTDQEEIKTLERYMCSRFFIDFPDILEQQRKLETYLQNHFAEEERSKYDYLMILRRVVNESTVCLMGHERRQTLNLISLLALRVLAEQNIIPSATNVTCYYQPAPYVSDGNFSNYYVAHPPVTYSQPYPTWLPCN
Sequence of UniProt Q9Y6J9 (Q9Y6J9 whole entry, looked up): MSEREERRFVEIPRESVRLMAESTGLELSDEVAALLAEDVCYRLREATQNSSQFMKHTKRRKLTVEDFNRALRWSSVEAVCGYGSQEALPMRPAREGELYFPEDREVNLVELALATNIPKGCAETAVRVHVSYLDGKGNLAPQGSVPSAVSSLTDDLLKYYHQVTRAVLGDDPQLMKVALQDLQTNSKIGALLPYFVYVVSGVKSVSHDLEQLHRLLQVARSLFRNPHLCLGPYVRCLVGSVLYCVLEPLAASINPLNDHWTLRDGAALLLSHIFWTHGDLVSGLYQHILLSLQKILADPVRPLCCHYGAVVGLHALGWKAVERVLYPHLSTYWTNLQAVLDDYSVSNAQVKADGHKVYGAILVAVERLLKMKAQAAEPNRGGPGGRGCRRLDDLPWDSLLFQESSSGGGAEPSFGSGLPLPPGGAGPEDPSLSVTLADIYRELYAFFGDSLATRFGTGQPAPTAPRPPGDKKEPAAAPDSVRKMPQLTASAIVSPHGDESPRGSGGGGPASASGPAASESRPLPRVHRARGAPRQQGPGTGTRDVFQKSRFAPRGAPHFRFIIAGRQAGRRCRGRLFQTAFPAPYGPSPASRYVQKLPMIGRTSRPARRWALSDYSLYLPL
Sequence of UniProt Q13247 (Q13247 whole entry, looked up): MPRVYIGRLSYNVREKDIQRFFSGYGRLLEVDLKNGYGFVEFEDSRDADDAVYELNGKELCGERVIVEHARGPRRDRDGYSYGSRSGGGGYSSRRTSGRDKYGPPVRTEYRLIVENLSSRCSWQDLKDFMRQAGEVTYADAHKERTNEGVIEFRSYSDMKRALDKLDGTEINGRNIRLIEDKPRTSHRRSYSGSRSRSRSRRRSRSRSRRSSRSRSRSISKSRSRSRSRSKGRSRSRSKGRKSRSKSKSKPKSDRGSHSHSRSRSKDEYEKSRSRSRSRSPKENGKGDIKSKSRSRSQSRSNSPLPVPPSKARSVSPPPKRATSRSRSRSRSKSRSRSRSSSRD
Sequence of UniProt Q8NEF9 (Q8NEF9 whole entry, looked up): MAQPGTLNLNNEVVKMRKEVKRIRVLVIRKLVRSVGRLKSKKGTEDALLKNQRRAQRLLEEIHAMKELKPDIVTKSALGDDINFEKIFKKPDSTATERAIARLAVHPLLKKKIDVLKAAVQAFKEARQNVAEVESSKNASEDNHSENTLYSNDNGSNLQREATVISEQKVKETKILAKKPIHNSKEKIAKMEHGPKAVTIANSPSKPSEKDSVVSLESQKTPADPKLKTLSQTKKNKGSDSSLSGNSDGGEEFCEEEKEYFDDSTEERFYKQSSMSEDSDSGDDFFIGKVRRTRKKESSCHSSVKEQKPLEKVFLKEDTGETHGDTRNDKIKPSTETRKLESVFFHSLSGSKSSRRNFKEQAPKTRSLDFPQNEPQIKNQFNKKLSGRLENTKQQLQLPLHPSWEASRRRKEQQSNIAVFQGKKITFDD
Sequence of UniProt Q969X1 (Q969X1 whole entry, looked up): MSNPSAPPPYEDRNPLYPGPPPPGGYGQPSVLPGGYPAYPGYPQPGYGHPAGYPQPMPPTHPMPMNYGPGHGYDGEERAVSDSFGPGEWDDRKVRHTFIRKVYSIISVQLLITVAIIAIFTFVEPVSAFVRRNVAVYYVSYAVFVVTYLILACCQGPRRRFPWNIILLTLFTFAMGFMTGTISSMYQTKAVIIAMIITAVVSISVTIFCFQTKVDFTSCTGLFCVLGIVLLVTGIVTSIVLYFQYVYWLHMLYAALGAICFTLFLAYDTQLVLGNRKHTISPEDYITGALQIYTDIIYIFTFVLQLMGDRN
Sequence of UniProt Q8N5G0 (Q8N5G0 whole entry, looked up): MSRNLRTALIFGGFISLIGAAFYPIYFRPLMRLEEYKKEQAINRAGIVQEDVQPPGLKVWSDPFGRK
Sequence of UniProt Q14849 (Q14849 whole entry, looked up): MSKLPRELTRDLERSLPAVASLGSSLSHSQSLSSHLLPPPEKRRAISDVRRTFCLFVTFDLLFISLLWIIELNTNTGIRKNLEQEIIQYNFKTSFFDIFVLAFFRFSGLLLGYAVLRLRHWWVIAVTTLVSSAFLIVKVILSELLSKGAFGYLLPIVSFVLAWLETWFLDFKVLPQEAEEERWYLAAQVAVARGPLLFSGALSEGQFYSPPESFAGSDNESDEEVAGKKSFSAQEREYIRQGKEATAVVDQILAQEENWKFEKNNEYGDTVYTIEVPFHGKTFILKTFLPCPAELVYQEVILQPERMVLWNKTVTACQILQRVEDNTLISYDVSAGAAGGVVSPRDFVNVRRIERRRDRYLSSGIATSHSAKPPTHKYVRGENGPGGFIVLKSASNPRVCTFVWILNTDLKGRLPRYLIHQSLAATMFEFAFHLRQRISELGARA

Row | Target | log2 fold change
1 | SLC35F6 (UniProt Q8N357) | -0.076 (inactive)
2 | SLC27A1 (UniProt Q6PCB7) | 0.014 (inactive)
3 | SRSF6 (UniProt Q13247) | 0.163 (inactive)
4 | TATDN2 (UniProt Q93075) | 0.021 (inactive)
5 | TENT5C (UniProt Q5VWP2) | -0.092 (inactive)
6 | TMBIM1 (UniProt Q969X1) | 0.172 (inactive)
7 | SNRNP40 (UniProt Q96DI7) | 0.02 (inactive)
8 | SPART (UniProt Q8N0X7) | -0.015 (inactive)
9 | SRSF4 (UniProt Q08170) | 0.137 (inactive)
10 | SNX1 (UniProt Q13596) | -0.027 (inactive)
11 | THADA (UniProt Q6YHU6) | 0.012 (inactive)
12 | TACC2 (UniProt O95359) | 0.011 (inactive)
13 | SRFBP1 (UniProt Q8NEF9) | 0.13 (inactive)
14 | STARD3 (UniProt Q14849) | 0.043 (inactive)
15 | SNX15 (UniProt Q9NRS6) | -0.139 (inactive)
16 | SRCAP (UniProt Q6ZRS2) | 0.049 (inactive)

Row | Target | log2 fold change
17 | THYN1 (UniProt Q9P016) | -0.039 (inactive)
18 | SURF2 (UniProt Q15527) | 0.006 (inactive)
19 | TANGO6 (UniProt Q9C0B7) | 0.022 (inactive)
20 | SPCS2 (UniProt Q15005) | 0.002 (inactive)
21 | STAM2 (UniProt O75886) | -0.018 (inactive)
22 | SP100 isoform 4 (UniProt P23497) | 0.188 (inactive)
23 | TM7SF3 (UniProt Q9NS93) | 0.014 (inactive)
24 | TIMM10B (UniProt Q9Y5J6) | -0.248 (inactive)
25 | TLK1 (UniProt Q9UKI8) | -0.018 (inactive)
26 | SLC30A7 (UniProt Q8NEW0) | -0.013 (inactive)
27 | TAF6L (UniProt Q9Y6J9) | -0.133 (inactive)
28 | STX7 (UniProt O15400) | -0.002 (inactive)
29 | TARS2 (UniProt Q9BW92) | -0.022 (inactive)
30 | SUPT5H (UniProt O00267) | -0.006 (inactive)
31 | SMIM20 isoform 2 (UniProt Q8N5G0) | -0.044 (inactive)
32 | TANK (UniProt Q92844) | -0.015 (inactive)

compound: CS(=O)(=O)N1CCN(Cc2cc3nc(-c4cccc5[nH]ncc45)nc(N4CCOCC4)c3s2)CC1 [pictilisib]; assay: as above
Procedure, shortened: as §1

Row | Target | log2 fold change
33 | SLC44A2 isoform 2 (UniProt Q8IWA5) | 0.13 (inactive)
34 | STK38L (UniProt Q9Y2H1) | 0.05 (inactive)
35 | SRSF6 (UniProt Q13247) | -0.473 (inactive)
36 | TATDN2 (UniProt Q93075) | -0.016 (inactive)
37 | TENT5C (UniProt Q5VWP2) | 0.168 (inactive)
38 | TMBIM1 (UniProt Q969X1) | 0.138 (inactive)
39 | SNRNP40 (UniProt Q96DI7) | 0.295 (active)
40 | SPART (UniProt Q8N0X7) | 0.05 (inactive)
41 | SRSF4 (UniProt Q08170) | -0.007 (inactive)
42 | SMDT1 (UniProt Q9H4I9) | 0.095 (inactive)
43 | SNX1 (UniProt Q13596) | -0.205 (inactive)
44 | THADA (UniProt Q6YHU6) | -0.014 (inactive)
45 | SMARCB1 (UniProt Q12824) | 0.424 (inactive)
46 | TACC2 (UniProt O95359) | 0.046 (inactive)
47 | SRFBP1 (UniProt Q8NEF9) | -0.065 (inactive)
48 | SYNE1 (UniProt Q8NF91) | 0.187 (inactive)
49 | STARD3 (UniProt Q14849) | -0.047 (inactive)

Row | Target | log2 fold change
50 | SNX15 (UniProt Q9NRS6) | 0.018 (inactive)
51 | SRCAP (UniProt Q6ZRS2) | 0.015 (inactive)
52 | THYN1 (UniProt Q9P016) | -0.032 (inactive)
53 | SURF2 (UniProt Q15527) | -0.07 (inactive)
54 | SPCS2 (UniProt Q15005) | -0.006 (inactive)
55 | STAM2 (UniProt O75886) | 0.055 (inactive)
56 | SP100 isoform 4 (UniProt P23497) | 0.013 (inactive)
57 | TIMM10B (UniProt Q9Y5J6) | -0.126 (inactive)
58 | TLK1 (UniProt Q9UKI8) | -0.04 (inactive)
59 | SLC30A7 (UniProt Q8NEW0) | 0.028 (inactive)
60 | TAF6L (UniProt Q9Y6J9) | 0.166 (inactive)
61 | STX7 (UniProt O15400) | -0.118 (inactive)
62 | TARS2 (UniProt Q9BW92) | 0.004 (inactive)
63 | SUPT5H (UniProt O00267) | 0.05 (inactive)
64 | SMIM20 isoform 2 (UniProt Q8N5G0) | -0.044 (inactive)
65 | TANK (UniProt Q92844) | 0.027 (inactive)
